GLP1R ag = qHTS of GLP-1 Receptor Agonists. Glucagon-like peptide 1 receptor (Homo sapiens), P43220. Potency, µM (series often up to 45.6 µM), for inactives: at the highest dose activation, usual class: activators. HEK293 GLP-1R CRE-luciferase, luminescence, 4-6 h; cells express a hypersensitive GLP-1R form. AID 624172, 2012. actives 0.007% (n = 380,000); also: % of control where 0% means no effect
Target sequence (P43220 whole entry, looked up): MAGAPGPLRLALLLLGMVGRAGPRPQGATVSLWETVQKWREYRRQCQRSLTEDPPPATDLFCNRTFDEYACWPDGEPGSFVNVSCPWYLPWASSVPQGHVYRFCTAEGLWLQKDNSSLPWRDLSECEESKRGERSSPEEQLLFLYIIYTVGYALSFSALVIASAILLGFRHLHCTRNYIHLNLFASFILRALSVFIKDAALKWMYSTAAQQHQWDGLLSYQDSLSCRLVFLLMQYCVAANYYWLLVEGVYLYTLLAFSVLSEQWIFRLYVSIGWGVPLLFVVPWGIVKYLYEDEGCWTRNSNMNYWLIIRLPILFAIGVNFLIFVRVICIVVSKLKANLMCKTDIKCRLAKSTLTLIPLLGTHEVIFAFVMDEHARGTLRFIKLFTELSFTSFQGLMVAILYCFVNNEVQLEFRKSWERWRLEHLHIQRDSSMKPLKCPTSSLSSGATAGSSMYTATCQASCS
GLP1R cytotox = qHTS of GLP-1 Receptor Inverse Agonists: Cytotox Screen; actives 0.13% (n = 410,000); Potency, µM (doses to about 38.3 µM), without a hit: top-dose activity change, negative = inhibition, most hits filed as inhibitors; AID 624418, 2012; HEK293 cAMP-luciferase reporter cells, luminescence, 24 h;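 also: loss of luciferase light is scored as toxicity; % is scaled to controls: 0 for no effect and ±100 for the full control effect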
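A 23 nL compound transfer followed 12 hours of cell culture at 37 deg C; exposure then lasted 24 hr. Luciferase assay detection reagent was dispensed and plates read for luminescence after a 12 min room-temperature wait.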
GLP1R inv ag = qHTS of GLP-1 Receptor Inverse Agonists (Inhibition Mode) | Glucagon-like peptide 1 receptor (Homo sapiens), P43220 | AID 624417, 2012 | actives 1.6% (n = 410,000) | HEK293 GLP-1R CRE-luciferase, luminescence, 24 h; GLP-1R form is constitutively active | Potency, µM (doses to about 38.3 µM), for the others: at the highest dose activity change, negative = inhibition, actives largely listed as inhibitors; also: % is scaled to controls: 0 for no effect and ±100 for the full control effect; nearly all actives have a fitted effect of over 55% in size
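Readout was luciferase luminescence, measured 12 min after detection reagent at room temperature. Beforehand, GLP-1R reporter HEK293 cells had sat 12 h, then received compounds for 24 hr at 37 deg C.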
The depositor's hits bear a star; ? = inconclusive; nt = not tested or not shown; ! = a repeat was not active. Rows were chosen to be rich in hits. Some 1.7% of all compounds tested hit in one or more screens of this group. Calls follow the shape of the dose curve; as a rule, active = well fitted curve in the direction sought with a large enough effect; inconclusive = small, poorly fitted or top-dose-only effect, or another doubt; inactive = no such curve, though single readings can be large; an effect the other way counts as inactive or inconclusive. Potency is read from the fitted curve at half-maximal effect.

SMILES | GLP1R ag | GLP1R cytotox | GLP1R inv ag
CC(=O)N(c1nnc(-c2ccc(C)cc2)s1)C1CCCC1 | -11% | -1% | -18%
CCCCNC(=O)C(NC(=O)c1cnccn1)C(=O)c1ccccc1 (stereo not drawn) | nt | -5% | 15%
COC(=O)c1cn(CC(=O)N2C(C)CCCC2C)c2ccccc12 (stereo not drawn) | -11% | 9% | ?
O=C(Cc1ccccc1)N/N=C/c1ccc2cccc(O)c2n1 | 6% | 5.6µM* | ?
CN(C)c1ccc(-c2nc3ccccc3c(=O)[nH]2)cc1 | -9% | 8% | 8.9µM*
CCN1CCOC(=O)C1CC(=O)Nc1ccc(Br)cc1 (stereo not drawn) | nt | 26% | 2%
COc1cc(C=O)ccc1OCCCOc1ccccc1[N+](=O)[O-] | 8% | -10% | 46%
CCC(C)(C)OC(=O)N[C@@H](Cc1c[nH]c2ccccc12)C(=O)N[C@@H](CCSC)C(=O)N[C@@H](CC(=O)O)C(=O)N[C@@H](Cc1ccccc1)C(N)=O | -1% | nt | nt
Cc1cccc(NC(=O)CCS(=O)(=O)c2cc3c(cc2Cl)NC(=O)CO3)c1 | 0% | 2% | -13%
CCOCc1nnc(NC(=O)CS(=O)(=O)c2ccc(C)cc2)s1 | 4% | 20% | 15%
CCOC(=O)C1(CCCc2ccccc2)CCN(Cc2nccn2CC)CC1 | 21% | 13µM* | 10µM*
COc1ccc2c(c1)C1=NN(/C(C)=C/C(C)=O)C(c3ccc(F)cc3)C1CC2 (stereo not drawn) | 9% | 20% | 0%
CC1(C)CC(=O)C=C(NCCN2CCN(C(=S)Nc3ccccc3)CC2)C1 | 2% | -1% | 6%
CC1CCN(CC(=O)Nc2ccccc2Sc2ccccc2)CC1 | 4% | 5% | 4.5µM*
COC(=O)c1ccc(NC(=O)Nc2ccc(F)cc2)cc1 | 1% | -28% | ?
CCOC(=O)c1c(NC(=O)COc2ccc(Br)cc2)sc(C(C)=O)c1C | nt | 0% | 9%
CCc1nc(NC(C)(C)C)c2cnn(-c3ccccc3)c2n1 | 21% | -16% | 2µM*
O=S(=O)(Nc1cccc2c1CCCC2)c1cccc(C(F)(F)F)c1 | 6% | -4% | 10µM*
CCCC(=O)NCc1ccccc1Cl | -1% | -15% | -15%
Clc1ccc(OCCN2CCOCC2)cc1Cl | 0% | 0% | -3%
O=C(NCC(c1ccco1)N1CCc2ccccc21)c1cccc([N+](=O)[O-])c1 (stereo not drawn) | 23% | -5% | 10µM*
COC(=O)C1(C)CCCC2(C)C3CCC(C(C)C)C(CO)C3C(CO)CC12 (stereo not drawn) | 0% | ? | 10µM*
CN1CCN(C2Cc3cc(Cl)ccc3Sc3cc(F)ccc32)CC1 (stereo not drawn) | 7% | ? | 5µM*
S=C(Nc1ccc(Oc2ccccc2)cc1)NC1CCCCC1 | 2% | -20% | ?
CN1CCN(S(=O)(=O)c2ccc(N(C)Cc3ccc(OC(F)F)cc3)c([N+](=O)[O-])c2)CC1 | -1% | -24% | 10µM*
SMILES | GLP1R ag | GLP1R cytotox | GLP1R inv ag
COc1ccc(CNC(=O)CN2C(=O)COc3ccccc32)c(OC)c1 | nt | 1% | 13%
C=CCOC(=O)C(C#N)c1nc2ccccc2nc1N1CCC(C(=O)OCC)CC1 (stereo not drawn) | 8% | -3% | 6.3µM*
OC(c1ccccc1)c1ncc(-c2ccccc2F)[nH]1 (stereo not drawn) | -1% | -5% | -1%
Cc1cc(C)c(/C([O-])=C(/C(=S)Nc2ccc(SC(F)F)cc2)[n+]2ccccc2)cc1C | 6% | -18% | ?
CCOC(=O)c1sc(=S)n(-c2ccccc2)c1C | 28% | 1% | 17%
CCc1ccc(C2=NN(C(=O)OC)C(O)(C(F)(F)F)C2)cc1 (stereo not drawn) | -1% | 0% | 7.9µM*
Cc1ccc(NC(=O)Nc2ccc3c(c2)OCO3)cc1F | 1% | -12% | -1%
CC(Oc1cccc(Cl)c1)C(=O)Nc1cc(S(=O)(=O)N2CCOCC2)ccc1N1CCCCC1 (stereo not drawn) | 17% | 0% | 10µM*
COc1ccccc1NC(=O)NN1CCCCC1 | 7% | -5% | ?
COc1ccc(-c2nc3c4ccccc4n(CC(=O)Nc4cc(F)ccc4F)c(=O)n3n2)cc1 | nt | -16% | -4%
Oc1ccccc1Nc1nc(NCc2ccccc2)c2ccccc2n1 | -1% | ? | ?
CC(C)c1ccccc1NC(=O)COC(=O)c1c2c(nc3ccccc13)CCN(Cc1ccccc1)C2 | 0% | 5% | 10µM*
CCc1nn(CC(=O)NCCc2ccc(SC)cc2)c(=O)c2cc3sccc3n12 | nt | 1% | -1%
COc1ccc(-c2cc3c(=O)n(CC(=O)NCCCN4CCN(Cc5ccccc5)CC4)ncn3n2)cc1 | 5% | -16% | ?
COC[C@H]1CCCN1c1ccc2c(c1)O[C@@H](COCc1ccccc1)CN([C@H](C)c1ccccc1)S2(=O)=O | -2% | 11% | -20%
O=S(=O)(c1ccc2[nH]ccc2c1)N1CCCCCC1 | 3% | -17% | ?
CCN(CC(=O)Nc1ccccc1C(F)(F)F)C(=O)CCOc1ccc(C)cc1 | 8% | 15% | -34%
COc1cccc(/C=N/NC(=O)c2cc(-c3ccccn3)nc3ccccc23)c1O | 14% | -3% | 5µM*
Cc1ccccc1S(=O)(=O)N1C(c2ccc(Cl)c(Cl)c2)CC=C(C(=O)O)C1c1cccc(Br)c1 (stereo not drawn) | nt | -20% | 10µM*
CCc1ccc(NC(=O)Cc2cn(C)c3ccccc23)cc1 | 10% | 10% | 10µM*
COc1ccccc1NS(=O)(=O)c1ccc(C(=O)NCCCN2CCOCC2)cc1 | 7% | 7% | -3%
Cc1ccccc1S(=O)(=O)N1[C@@H](c2ccc(Br)cc2)C(C(=O)O)=CC[C@H]1c1ccc(Cl)cc1 | -5% | -10% | ?
O=C(NCCCn1ccnc1)c1ccc(Cl)s1 | -2% | 2% | 2%
Cc1ccc(C)c(N(C(=O)Cc2cccs2)C(C(=O)NC2CCCC2)c2ccc(C)o2)c1 (stereo not drawn) | -2% | -13% | -2%
Cc1ccccc1Cn1cc(NC(=O)c2noc3c2CC(C(C)(C)C)CC3)cn1 (stereo not drawn) | 0% | 2% | 0%
SMILES | GLP1R ag | GLP1R cytotox | GLP1R inv ag
Cc1cc(NC2CCCCC2)nc(NCc2ccccc2)n1 | 11% | ? | 10µM*
CCCCNC(=O)c1ccc2c(=O)n(-c3ccccc3)c(=O)[nH]c2c1 | nt | -3% | -4%
C=CCOC(=O)C(C#N)c1nc2ccccc2nc1N1CCN(c2ccccc2OCC)CC1 (stereo not drawn) | -1% | 3% | ?
Cc1cccc(Cc2c(C)nc3nc(SCc4cccc(F)c4)nn3c2C)c1 | nt | -11% | -17%
CCOCN(C(=O)Cn1c(CC(C)C)nc2ccccc21)c1c(C)cccc1CC | -4% | -13% | 11µM*
Cc1ccc(S(=O)(=O)N(C)Cc2nc(-c3ccccc3)oc2C)cc1 | nt | 0% | ?
Cc1ccnc(NC(=O)c2cc3ccccc3o2)c1 | -22% | 6% | 5.6µM*
CCCCn1c(N)c(N(CCC(C)C)C(=O)C2CCCC2)c(=O)[nH]c1=O | 0% | 3% | 20%

Screening data from PubChem BioAssay.
